Experimental data published in PubChem BioAssay AID1645855 (Buhrlage Lab, Dana-Farber Cancer Institute and Novartis …, 2021).
The campaign covered roughly 47,000 compounds. About 3,100 (6.6%) were called active. The full list was thinned out, with actives kept by preference. A number with no mark means an inactive call. Rule as the data show it: active = inhibition above about 30%; inactive = the rest.

biological target: Ubiquitin carboxyl-terminal hydrolase 17-like protein 5 (Homo sapiens) (UniProt A8MUK1); assay: inhibitors of human USP17 deubiquitinase (AID 1645855); settings: purified USP17, Ub-rhodamine cleavage fluorescence, 3 h; at 50 µM; active compounds read high
Sequence (A8MUK1 whole entry, looked up): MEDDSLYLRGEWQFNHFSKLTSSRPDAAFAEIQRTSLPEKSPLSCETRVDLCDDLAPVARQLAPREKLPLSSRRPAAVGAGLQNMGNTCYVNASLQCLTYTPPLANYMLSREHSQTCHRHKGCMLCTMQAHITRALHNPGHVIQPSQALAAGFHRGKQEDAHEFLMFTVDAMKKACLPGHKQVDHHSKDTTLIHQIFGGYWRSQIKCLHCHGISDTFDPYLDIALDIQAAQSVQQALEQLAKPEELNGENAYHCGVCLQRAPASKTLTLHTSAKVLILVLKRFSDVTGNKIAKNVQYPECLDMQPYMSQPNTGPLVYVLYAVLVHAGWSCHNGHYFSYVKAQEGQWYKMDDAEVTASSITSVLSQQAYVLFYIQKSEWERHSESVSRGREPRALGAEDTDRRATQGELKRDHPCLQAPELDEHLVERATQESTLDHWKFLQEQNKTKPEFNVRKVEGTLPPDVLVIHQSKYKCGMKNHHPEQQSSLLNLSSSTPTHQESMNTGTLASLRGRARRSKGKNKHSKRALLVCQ

SMILES | inhibition
COc1ccc2nc3c(cc2c1)CN(Cc1ccccc1)C(=O)O3 | 18.5%
OCc1cc2c([nH]c3ccccc32)c([C@@H](O)CO)n1 | -4.94%
CCn1cc(S(=O)(=O)CC(=O)Nc2ccccc2C(F)(F)F)c2ccccc21 | -1.62%
Cc1cccc(OCCCC(=O)Nc2sc3c(c2C(N)=O)CCCC3)c1C | -11%
Cc1nn2c(S(=O)(=O)NCc3ccccc3F)c(C)nc2s1 | 18.9%
Cc1nc2c(c(C)c1CCC(=O)Nc1ccccc1F)c(=O)n(C)c(=O)n2C | -0.603%
O=C(Cc1ccccc1)N1CCN(c2ccc(N3CCCC3)nn2)CC1 | 15%
COc1ccc2[nH]c3c(c2c1)CCN1C(=O)N([C@@H](C)C(=O)NCC(=O)O)C(=O)[C@]31C | 9.34%
O=C(CC1C(=O)OCCN1Cc1ccccc1)Nc1cccc(F)c1 (stereo unspecified) | -10.1%
O=C(NCc1ccccc1)c1noc2c1CCc1sccc1-2 | 4.73%
CCOc1ccc(C(=O)C[n+]2cc(-c3ccccc3)n3c2CCC3)cc1 | 3.07%
CNC(=O)C1CCN(c2nc3ccc(-c4ccccc4F)nc3s2)CC1 | 15.7%
Cc1ccc(S(=O)(=O)NC2=NC(c3ccccc3)c3cc(Cl)ccc3N2)cc1 (stereo unspecified) | 10.4%
CCC(=O)c1ccc(OCC(=O)Nc2ccc3c(c2)CCC3)cc1 | 4.25%
O=C(CNC(c1ccccc1)c1ccccc1)Nc1ccc(F)cc1 | 3.76%
Cc1nc(-c2ccc(C)c(S(=O)(=O)NCC(=O)Nc3cccc(Cl)c3)c2)no1 | -1.55%
CNC(=O)c1cnc2scc(-c3ccccc3)n2c1=O | 1.82%
Cc1ccc(NS(=O)(=O)c2cc(C(=O)NCc3cccnc3)ccc2Cl)cc1 | 6.21%
N#Cc1ccc(NC(=O)COC(=O)c2ccc3ccccc3n2)cc1 | -197%

SMILES | inhibition
COc1cccc(CNC(=O)c2ccc(-c3cncnc3)nc2)c1 | -9.04%
COCCN1C[C@H]2COc3cc(OC)ccc3[C@H]2N(C(=O)c2ccc(F)cc2)CCC1=O | 0.764%
O=c1c2ccccc2n(Cc2ccccc2Cl)c(=O)n1Cc1ccco1 | -8.56%
COc1ccc(-c2nc(-c3nnn(Cc4cccc(F)c4)c3C)no2)cc1 | -0.491%
O=C(Nc1ccccc1F)C1CCCN(c2nnc3ccccn23)C1 (stereo unspecified) | 4.67%
COc1ccccc1Cn1cnc2c([nH]c3cc(OC)c(OC)cc32)c1=O | 58% (active)
CSc1cccc(NC(=O)CC(=O)Nc2ccc3nc4n(c(=O)c3c2)CCCCC4)c1 | 34.4% (active)
O=C(O)c1cc(S(=O)(=O)NC2CCCc3ccccc32)ccc1O (stereo unspecified) | -9.75%
O=C1NC(c2ccccc2)=N/C1=C/c1ccc(F)cc1 | 39.9% (active)
COc1ccccc1NC(=O)c1cccc(S(=O)(=O)N2CCc3ccccc32)c1 | -7.94%
Cc1ccc(Cn2c(C(=O)O)c(CNC(C)CCc3ccccc3)c3ccccc32)cc1 (stereo unspecified) | -1.67%
COc1ccc(-c2cc(C(=O)Nc3sccc3C(N)=O)c3ccccc3n2)cc1 | -139%
CC1=C(C(=O)Nc2ccccc2)C(c2cccs2)n2ncnc2N1 (stereo unspecified) | -10.9%
O=C1CN(C(=O)c2cccc3ccccc23)C(c2ccc(F)cc2)c2cc(Br)ccc2N1 (stereo unspecified) | 2.94%
c1cncc(-c2nnc3n2C2(CCCCC2)Cc2ccccc2-3)c1 | -1.82%
Cn1cc(-c2nc(C(=O)Nc3ccc(F)cc3)cs2)c2cccnc21 | 59.4% (active)
Nc1nc(N)nc(CN2C(=O)NC(Cc3ccccc3)(c3ccccc3)C2=O)n1 (stereo unspecified) | -1.99%
O=S(=O)(Cc1ccccc1)N1CC2(CCN(CC3CCCC3)CC2)C1 | 0.208%
CCC(=O)Nc1nc2cc(NC(=O)c3ccc(OC)cc3)ccc2s1 | 30.9% (active)

SMILES | inhibition
COc1cc(OC)cc(-c2nnc(NC(=O)c3ccc([N+](=O)[O-])o3)o2)c1 | 51.3% (active)
COc1ccccc1Cc1cnc(C2CCCN(C(=O)c3ccnc(C)n3)C2)o1 (stereo unspecified) | -2.9%
NC(=O)CN1C(=O)CO[C@H]2CN(Cc3ccc(F)c(F)c3)C[C@H]21 | -11.3%
Cc1ccccc1NS(=O)(=O)c1cc2c(cc1Cl)NC(=O)CO2 | 11.5%
COc1ccccc1CNC(=O)C1CCN(S(C)(=O)=O)c2ccccc2O1 (stereo unspecified) | 1.45%
CNc1nc2c(c(=O)n1-c1ccccc1OC)CCN(C(=O)N1CCOCC1)C2 | -2.32%
COc1ccc(N(Cc2cc(=O)[nH]c3ccccc23)C(=O)c2ccc(Cl)cc2)cc1 | 39.6% (active)
O=C(Cc1ccc(Cl)cc1)NCC(=O)Nc1nc2ccccc2[nH]1 | 53.7% (active)
O=C(c1noc2c1CCCC2)N1CCCC(c2ccn[nH]2)C1 (stereo unspecified) | 0.07%
CC(=O)N1c2ncnn2C(c2ccc(Cl)cc2)CC1c1ccc(Cl)cc1 (stereo unspecified) | -2.75%
Cc1nc(SCC#N)c2oc3ccccc3c2n1 | 60.3% (active)
CC(=O)Nc1ccc(-n2cnc(C(=O)N3CCN(c4cccc(C)c4)CC3)c2)nc1 | -7.95%
Cc1ccc2sc(NC(=O)NC(=O)c3c(Cl)cccc3Cl)nc2c1 | 36.4% (active)
CS(=O)(=O)c1cnc(N2CCCCC2)nc1C1CCN(C(=O)CCc2ccco2)CC1 | 5.15%
COc1cccc(N2CCN(C(=O)CCC3=NS(=O)(=O)c4ccc(C)cc4N3)CC2)c1 | -26.5%
CC(=O)Nc1ccc2c(c1)nc(CCN1CCCC1)n2C | -8.68%
Cn1c(=O)c2c(ncn2CC(=O)OCc2cccc([N+](=O)[O-])c2)n(C)c1=O | -12.3%
Oc1cccc2nc3c(O)cccc3nc12 | 96.1% (active)
